# From publication PMC4336329 (PLoS ONE, 2015)
# The whole screen tested about 310,000 compounds, of which about 14,000 (4.5%) showed an effect of 50% or more. Effects have a minus sign here. What follows is part of a selection rich in strong results, with near analogues and random picks from the rest.
# Molecular target: human ether-à-go-go-related gene (hERG) potassium channel (human, UniProt Q12809)
# Test: primary screen, population patch clamp on CHO cells stably expressing hERG; higher = less effect of the substance
# 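Note: peak tail current of the secondary pulse compared with the same well before compound.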
# Chain of human ether-à-go-go-related gene (hERG) potassium channel (Q12809 whole entry, looked up): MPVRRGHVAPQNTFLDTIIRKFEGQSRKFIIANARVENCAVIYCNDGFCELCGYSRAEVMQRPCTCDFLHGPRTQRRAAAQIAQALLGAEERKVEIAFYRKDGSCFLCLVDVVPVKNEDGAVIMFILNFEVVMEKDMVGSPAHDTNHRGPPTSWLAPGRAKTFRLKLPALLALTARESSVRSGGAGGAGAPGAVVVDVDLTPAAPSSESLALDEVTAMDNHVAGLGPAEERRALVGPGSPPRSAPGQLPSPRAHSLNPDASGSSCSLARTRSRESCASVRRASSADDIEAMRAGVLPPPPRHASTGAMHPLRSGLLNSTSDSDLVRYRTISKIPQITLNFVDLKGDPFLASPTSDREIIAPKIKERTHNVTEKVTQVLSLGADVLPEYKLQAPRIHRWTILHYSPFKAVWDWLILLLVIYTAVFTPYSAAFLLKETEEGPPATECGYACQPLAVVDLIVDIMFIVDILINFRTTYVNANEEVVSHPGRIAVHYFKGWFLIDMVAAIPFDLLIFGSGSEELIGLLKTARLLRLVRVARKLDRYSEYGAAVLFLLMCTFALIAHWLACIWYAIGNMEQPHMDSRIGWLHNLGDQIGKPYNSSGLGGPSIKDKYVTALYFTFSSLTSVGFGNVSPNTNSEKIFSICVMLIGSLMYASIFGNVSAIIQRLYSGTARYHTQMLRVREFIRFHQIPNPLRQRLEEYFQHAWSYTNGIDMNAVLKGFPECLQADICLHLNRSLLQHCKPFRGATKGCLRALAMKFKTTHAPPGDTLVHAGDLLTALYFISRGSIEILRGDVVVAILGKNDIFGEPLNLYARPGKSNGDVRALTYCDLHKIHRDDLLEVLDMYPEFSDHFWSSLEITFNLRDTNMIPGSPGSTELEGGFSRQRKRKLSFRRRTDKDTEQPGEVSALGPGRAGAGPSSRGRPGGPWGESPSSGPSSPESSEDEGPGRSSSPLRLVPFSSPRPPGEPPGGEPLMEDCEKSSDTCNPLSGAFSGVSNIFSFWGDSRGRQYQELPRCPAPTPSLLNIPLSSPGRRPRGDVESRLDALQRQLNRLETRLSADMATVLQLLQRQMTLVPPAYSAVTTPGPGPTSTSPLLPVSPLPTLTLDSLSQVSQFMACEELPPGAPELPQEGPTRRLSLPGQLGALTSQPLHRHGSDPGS
row,SMILES,"hERG current change (%, negative = inhibition) at 10uM"
1,Cc1cccnc1NC(=O)C1CCN(S(=O)(=O)c2ccc3c(c2)CCC(=O)N3)CC1,16.1%
2,Cc1ccc(-c2[nH]ncc2CN2CCN(C(=O)c3cccs3)CC2)cc1C,-62.5%
3,Cc1c(C)n2c3c(cccc13)CC2,-0.781%
4,CO/N=C/C(C#N)=C/c1cc(C(=O)c2ccccc2)cn1C,18.4%
5,CC1CN(CCOc2ccc(F)cc2)CC(C)O1.O=C(O)C(=O)O (stereo not drawn),6.81%
6,CCN[C@H]1CN(CCCOC)S(=O)(=O)c2sc(S(N)(=O)=O)cc21,2.51%
7,CC(=O)c1c(C)[nH]c(C(=O)COc2ccc3c(C)cc(=O)oc3c2)c1C,7.54%
8,Cc1ccc(SCCC(=O)NCc2ccco2)cc1,-3.96%
9,CC(C)OC(=O)CN1CCN(c2ccc(Cl)cc2)CC1,1.73%
10,CC(=O)Nc1nc(NC(=O)/C=C/c2ccccc2)n(-c2ccccc2)n1,-1.34%
11,Nn1c(SCC(=O)NC2CCCCC2)nnc1-c1ccco1,4.3%
12,Cn1c(N)c(C(=O)COC(=O)C2CCCCC2)c(=O)n(C)c1=O,-11.2%
13,O=C(O)c1ccc2c(c1)CCC2,9.54%
14,Cc1ccccc1NC(=S)N(Cc1cccnc1)Cc1ccccc1Cl,-11.6%
15,Cc1ccc(C(=O)NC(=S)N2CCN(c3ccc([N+](=O)[O-])cc3)CC2)cc1,-15.6%
16,CCN(CC)C(=O)c1ccccc1NC(=O)c1ccccc1SC,-39.6%
17,O=C(Nc1ccnn1C1CCN(Cc2cccc(OCCO)c2)CC1)C1CCCC1,-24.8%
18,O=C(NCCCN1CCOCC1)c1cc(S(=O)(=O)N2CCN(c3ccccc3)CC2)ccc1Cl,-76.6%
19,COc1ccc(S(=O)(=O)NCc2ccc(C(=O)NCCCN3CC(C)CC(C)C3)cc2)cc1 (stereo not drawn),-28.1%
20,O=C(NCCCN1CCOCC1)/C(=C/c1cccnc1)NC(=O)c1ccccc1,-25%
21,CCCn1nnnc1NCc1ccc(C(C)C)cc1,4.94%
22,COc1ccc(C(=O)c2cn[nH]c2-c2ccc(C)cc2O)cc1,-2.49%
23,C=CCn1c(SCC(=O)Nc2ccccc2F)nc2ccccc2c1=O,5.56%
24,CCOC(=O)c1ccccc1NC(=O)c1ccc(NS(C)(=O)=O)cc1,-54.7%
25,COCCOC(=O)c1c(C)oc2ccc(O)c(CN3CCC(C)CC3)c12,-29.8%
26,CCOc1ccc(CN2CCN(Cc3cccn3-c3nccs3)CC2CCO)cc1 (stereo not drawn),-76.1%
27,Cn1cc(CN2CCN(CCc3ccccc3)C(CCO)C2)cn1 (stereo not drawn),4.52%

row,SMILES,"hERG current change (%, negative = inhibition) at 10uM"
1,O=C(C[n+]1cc(-c2ccc(Br)cc2)n2c1CCCCC2)c1ccccc1.[Br-],-9.11%
2,C[C@@H]1CN(C(=O)c2cc(COc3cccc(C(F)(F)F)c3)on2)C[C@H](C)O1,8.11%
3,C/C(Cn1nnc2ccccc21)=N/OC(=O)c1c(F)cccc1F,12.5%
4,COc1ccc(NC(=S)NCCN2CCOCC2)cc1,21.7%
5,COc1cc(OC)c(OC)cc1CN1CCCC(C(=O)N2CCCCC2)C1.O=C(O)C(=O)O (stereo not drawn),-1.45%
6,CC(=O)c1ccc(-n2nncc2-c2ccc([N+](=O)[O-])cc2)cc1,-53.3%
7,CC12CC3CC(C)(C1)CC(NCc1ccncc1)(C3)C2.Cl,-58.7%
8,CCOC(=O)c1cc(C)sc1NC(=O)CN1CCN(C(=O)c2ccco2)CC1,-72.8%
9,Fc1ccc(Cn2nnnc2CN2CCN(C3CCCC3)CC2)cc1,-49.1%
10,COC(=O)c1ccc(N=Cc2c(C(F)(F)F)[nH][nH]c2=O)cc1,27.2%
11,Cc1ccc(-n2c(C)c(C)c3c(NCCN(C)C)ncnc32)cc1,-36.3%
12,O=C(NCc1cccs1)c1cc2c(s1)-c1ccccc1OC2,1.42%
13,C#CC[N+]1(CC#Cc2ccccc2)CCCC1.[I-],-1.53%
14,Cc1csc(N2CCN(c3cc4c(cc3Cl)nc(-c3ccncc3)n4CCCN3CCCC3)CC2)n1,-64.8%
15,COc1ccc(CNC(=O)c2cc(=O)c3cc(C)cc(C)c3o2)cc1,2.04%
16,O=C(c1ccccc1F)N1CCN(Cc2nc3sc4c(c3c(=O)[nH]2)CCCC4)CC1,-81.6%
17,COc1cc(S(=O)(=O)NCC2CCCO2)c(OC)cc1Cl (stereo not drawn),10.6%
18,COc1ccc(CN(C)C(=O)CCCNC(=O)c2ccc(Cl)cc2)cc1,-26.6%
19,COc1ccc(/C(C)=N/Nc2ccc(F)cc2F)c(O)c1,6.58%
20,CCc1nccn1CCC(=O)NC1CC(C)(C)Cc2c1cnn2-c1ccc(C)cc1 (stereo not drawn),-22.1%
21,CCS(=O)(=O)c1ccc(C(=O)Nc2cccc(Cl)c2)c(Cl)c1Cl,-3.97%
22,CC(C)(CO)Nc1nc(N2CCCC2)nc(N2CCCC2)n1,-13.8%
23,O=C(O)C(=O)O.c1ccc(COc2ccc(OCCCCN3CCCC3)cc2)cc1,-64%
24,Cl.O=C(CN1CCN(C(=O)c2cccc(F)c2)CC1)NC1CCCCC1,2.39%
25,COc1ccc(/C=N/NC(=O)CCC(=O)Nc2ccc(Br)cc2)c(OC)c1,5.6%
26,O=C1CC2(CCN(C(=O)c3cccc(Cl)c3)CC2)Oc2ccccc21,-78.5%
27,COc1cccc(C(=O)Nc2ncc3c(n2)CC(c2ccc(OC)cc2OC)CC3=O)c1 (stereo not drawn),-17.3%
